Structures are written as SMILES. Where “and” joins values, the source holds several entries; their conditions need not be identical. Equal values may be shown once. Results filed as inconclusive are left out. Calls of active or inactive are those of the source. How the source made its calls, unless noted: active means hit-call score of the fitted dose curve at least 0.9, where 1 is the maximum; inactive means score below 0.9.

Assay [1] has as its target Nuclear respiratory factor 1 (Homo sapiens) (UniProt Q16656). The assay can be described thus: ATG_NRF1_CIS: Attagene CIS-FACTORIAL HepG2 Assay for human Nuclear Respiratory Factor 1 (NRF1) Orphan Gene (AID 2282987). The note with it: HepG2 NRF1 cis-element reporter, Attagene multiplex; actives raise or lower the signal. In short, it runs like this:
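Reporter mRNA induction or loss in HepG2 cells after 24 h dosing; cis-regulated reporter constructs report endogenous transcription-factor activity. Quantified by RT-PCR/capillary electrophoresis fluorescence, DMSO-referenced.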

Assay [2] is described as follows: ATG_NFI_CIS: Attagene CIS-FACTORIAL HepG2 Assay for human Nuclear Factor I (NFI) (AID 2282989). The note with it: HepG2 cis-regulatory reporter, NFI response element transcription; actives raise or lower the signal. In short, it runs like this: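 Transfected HepG2 liver cells, exposed 24 h, supplied total RNA for oligo(dT) reverse transcription and reporter-specific PCR. Labelled, HpaI-cut fragments were sized by capillary electrophoresis; DMSO set the baseline for bidirectional fitting.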

For assay [3], the target named is Myc proto-oncogene protein (Homo sapiens) (UniProt P01106). The assay can be described thus: ATG_Myc_CIS: Attagene CIS-FACTORIAL HepG2 Assay for human Myelocytomatosis (Myc) Proto-Oncogene Transcription Factor (AID 2282990). The settings on record: HepG2, Attagene cis-reporter transcription factor activity; actives raise or lower the signal. The gist of the method:
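Transiently transfected HepG2 cells bearing cis-promoter reporter units for endogenous transcription factors; 24 h exposure. Reporter mRNA measured by RT-PCR, 6-FAM primer extension, HpaI cut and capillary electrophoresis; bidirectional fit relative to DMSO.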

Assay [4] in a line: ATG_NF_kB_CIS: Attagene CIS-FACTORIAL HepG2 Assay for human Nuclear Factor Kappa B (NF-kB) (AID 2282991). The note with it: HepG2 Attagene cis-factorial NF-kB reporter mRNA; actives raise or lower the signal. In short, it runs like this: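 DMSO served as negative control and baseline for bidirectional curve fitting. Transiently transfected HepG2 cells were dosed for 24 h, then reporter transcripts were measured by RT-PCR with capillary electrophoresis detection.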

The nature of assay [5]: ATG_NRF2_ARE_CIS: Attagene CIS-FACTORIAL HepG2 Assay for human Nuclear Factor Erythroid 2 Related Factor 2 (NFR2) response to Antioxidant Response Elements (ARE) (AID 2282992).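 On AC50: reporter mRNA level measured by RT-PCR and capillary electrophoresis fluorescence.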 The note with it: HepG2 Attagene ARE/NRF2 reporter, transcription factor activity; actives raise or lower the signal. The gist of the method:
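Endogenous transcription factor activity in human liver HepG2 cells is tracked via a cis-element-driven reporter within a multiplexed set. mRNA induction is read by RT-PCR and capillary electrophoresis after 24 h, with DMSO as baseline.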

Assay [6] is described as follows: ATG_Oct_MLP_CIS: Attagene CIS-FACTORIAL HepG2 Assay for human Octamer-Binding Transcription Factor (Oct) (AID 2282993). The note with it: HepG2 Attagene cis-factorial Oct reporter, mRNA; actives raise or lower the signal. In short, it runs like this:
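Using HepG2 cells bearing transfected cis-reporter constructs, mRNA induction was read after 24 h by fluorescent RT-PCR and capillary electrophoresis, with DMSO defining baseline for gain- or loss-of-signal fits.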

Assay [7] deals with Cellular tumor antigen p53 (Homo sapiens) (UniProt P04637). Kind of assay: ATG_p53_CIS: Attagene CIS-FACTORIAL HepG2 Assay for human p53 Transcription Factor (AID 2282994). The settings on record: HepG2 p53 cis-element reporter, Attagene mRNA; actives raise or lower the signal. The gist of the method: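 Steps: transfect HepG2 with multiplexed cis reporter constructs; dose chemicals 24 h; extract RNA, reverse-transcribe, PCR-amplify reporter sequences; FAM-label, HpaI-digest, resolve fragments by CE. Activity fitted both directions relative to DMSO.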
Cellular tumor antigen p53 (Homo sapiens), sequence (P04637 whole entry, looked up, the tested form may be a part): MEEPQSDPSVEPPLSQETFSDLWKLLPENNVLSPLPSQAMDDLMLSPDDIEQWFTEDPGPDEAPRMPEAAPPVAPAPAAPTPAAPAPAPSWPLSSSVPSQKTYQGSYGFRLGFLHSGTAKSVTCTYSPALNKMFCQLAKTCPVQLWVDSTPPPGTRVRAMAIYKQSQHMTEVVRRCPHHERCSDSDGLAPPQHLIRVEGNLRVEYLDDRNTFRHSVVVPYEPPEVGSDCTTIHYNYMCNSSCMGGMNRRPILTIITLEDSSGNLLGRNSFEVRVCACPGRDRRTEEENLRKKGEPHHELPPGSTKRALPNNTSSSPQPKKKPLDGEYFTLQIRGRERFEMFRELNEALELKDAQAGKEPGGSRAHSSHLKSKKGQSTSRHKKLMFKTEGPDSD

Assay [8] can be described thus: BSK_3C_TissueFactor: BioMAP Diversity Plus: 3C Assay for Tissue Factor Biomarker Activity (AID 2282997). The settings on record: BioMAP 3C HUVEC, tissue factor biomarker readout; actives raise or lower the signal. In short, it runs like this:
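Tissue factor on primary human umbilical vein endothelium was read by ELISA 24 h after dosing, gain or loss relative to DMSO. Cytotoxicity ran alongside via SRB (0.1%, TCA-fixed, 560 nm).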

A short description of assay [9]: BSK_3C_uPAR: BioMAP Diversity Plus: 3C Assay for Urokinase-type plasminogen activator receptor (uPAR) Biomarker Activity (AID 2282998). The note with it: BioMAP 3C HUVEC, uPAR biomarker ELISA; actives raise or lower the signal. The gist of the method: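 In this endothelial cell-based assay, human umbilical vein primary cells were treated with chemicals and harvested at 24 h. uPAR was quantified using ELISA, with gains or losses fitted relative to DMSO controls.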

The nature of assay [10]: BSK_3C_VCAM1: BioMAP Diversity Plus: 3C Assay for Vascular cell adhesion molecule 1 (VCAM1) Biomarker Activity (AID 2282999). The note with it: BioMAP 3C HUVEC, VCAM1 ELISA, cytokine-stimulated; actives raise or lower the signal. In short, it runs like this: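 HUVEC primary cells, 24 h compound exposure; VCAM-1 by ELISA; gain/loss of signal fitted bidirectionally vs DMSO baseline.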

Assay [11] is described as follows: BSK_4H_Eotaxin3: BioMAP Diversity Plus: 4H Assay for Eotaxin 3 Biomarker Activity (AID 2283000).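 On outcome: CCL26 protein level quantified by ELISA in parallel with SRB cytotoxicity check.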 The settings on record: primary human endothelial cells (HUVEC); actives raise or lower the signal. In short, it runs like this: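 Human umbilical vein endothelial cells (BSK_4H system) dosed with test chemical; Eotaxin-3 (CCL26) measured by ELISA 24 h after dosing. Bidirectional curve fitting relative to DMSO negative control as baseline.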

For assay [12], the target named is human Peroxisome Proliferator-activated Receptor alpha (PPARa), PPARA (gene 5465) (UniProt Q07869). The assay can be described thus: ATG_PPARa_TRANS: Attagene TRANS-FACTORIAL HepG2 Assay for human Peroxisome Proliferator-activated Receptor alpha (PPARa) (AID 2283001; active means hit-call score of the fitted dose curve at least 0.9, where 1 is the maximum;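 further: potency for gain of reporter signal over DMSO so agonist or activator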). In short, it runs like this:
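Transient HepG2 transfection, GAL4-UAS reporters, NR-Gal4 chimeras; 24 h compound exposure. Readout: reporter transcripts by RT-PCR, 6-FAM primer extension, HpaI digest, capillary electrophoresis. Positive direction vs DMSO baseline.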

Read-out in assay [13]: Intercellular Adhesion Molecule 1 (ICAM1), ICAM1 (gene 3383)
Kind of assay: BSK_3C_ICAM1: BioMAP Diversity Plus: 3C Assay for Intercellular Adhesion Molecule 1 (ICAM1) Biomarker Activity (AID 2283003). The note with it: primary human endothelial cells (HUVEC); actives raise or lower the signal. The gist of the method: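 ELISA read-out of ICAM-1; HUVEC (primary human), 3C system, 24 h post-dosing; bidirectional fit vs DMSO baseline.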

Assay [14] addresses human Retinoic Acid Receptor beta (RARb), RARB (gene 5915) (UniProt P10826). Kind of assay: ATG_RARb_TRANS: Attagene TRANS-FACTORIAL HepG2 Assay for human Retinoic Acid Receptor beta (AID 2283004; active means hit-call score of the fitted dose curve at least 0.9, where 1 is the maximum). In short, it runs like this:
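Induction of reporter mRNA from a chimeric RARb-Gal4 construct was measured by RT-PCR, FAM labelling, HpaI digestion and capillary electrophoresis. Measurements followed 24 h compound treatment of transiently transfected human HepG2 liver cells, with DMSO as baseline.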

Assay [15] deals with Retinoic acid receptor alpha (Homo sapiens) (UniProt P10276). Kind of assay: ATG_RARa_TRANS: Attagene TRANS-FACTORIAL HepG2 Assay for human Retinoic Acid Receptor alpha (RARa) (AID 2283005; active means hit-call score of the fitted dose curve at least 0.9, where 1 is the maximum). In short, it runs like this: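 HepG2 transiently transfected with multiplex GAL4-UAS reporter units including a human RARa–GAL4 chimera; 24 h compound exposure. Reporter mRNA quantified by RT-PCR, 6-FAM labeling and capillary electrophoresis; gain of signal versus DMSO.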
Retinoic acid receptor alpha (Homo sapiens), sequence (P10276 whole entry, looked up, the tested form may be a part): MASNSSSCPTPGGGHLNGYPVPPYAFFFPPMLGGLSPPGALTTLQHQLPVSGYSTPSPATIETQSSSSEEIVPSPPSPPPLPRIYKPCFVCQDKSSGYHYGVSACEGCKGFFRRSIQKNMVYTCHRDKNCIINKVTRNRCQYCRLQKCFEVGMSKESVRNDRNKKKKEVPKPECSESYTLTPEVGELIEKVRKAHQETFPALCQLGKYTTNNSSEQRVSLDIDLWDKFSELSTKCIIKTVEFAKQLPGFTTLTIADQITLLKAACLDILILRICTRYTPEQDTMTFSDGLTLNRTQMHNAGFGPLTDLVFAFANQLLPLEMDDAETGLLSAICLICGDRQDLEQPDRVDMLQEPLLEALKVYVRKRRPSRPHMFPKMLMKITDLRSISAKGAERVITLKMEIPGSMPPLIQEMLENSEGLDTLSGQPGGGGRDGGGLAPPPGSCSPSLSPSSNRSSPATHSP

The nature of assay [16]: BSK_3C_Proliferation: Cell Proliferation Assessment in the BioMAP Diversity Plus: 3C Assay (AID 2283006).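 On AC50: potency may reflect either rise or fall in cell number versus DMSO.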 The settings on record: primary human endothelial cells (HUVEC). In short, it runs like this:
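HUVEC, sub-confluent; 48 h chemical exposure; 10% TCA fix, 0.1% SRB stain, A560 total protein. Gain or loss of signal fitted both directions vs DMSO control.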

Assay [17] deals with Peroxisome proliferator-activated receptor gamma (Homo sapiens) (UniProt P37231). The assay can be described thus: ATG_PPARg_TRANS: Attagene TRANS-FACTORIAL HepG2 Assay for human Peroxisome Proliferator-activated Receptor-gamma (PPARg) (AID 2283007; active means hit-call score of the fitted dose curve at least 0.9, where 1 is the maximum). In short, it runs like this: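 Chimeric NR-Gal4 transactivation is measured in transiently transfected HepG2 cells by reporter mRNA induction at 24 h. Detection uses RT-PCR with fluorescent labelling and capillary electrophoresis; DMSO defines baseline.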
Peroxisome proliferator-activated receptor gamma (Homo sapiens), sequence (P37231 whole entry, looked up, the tested form may be a part): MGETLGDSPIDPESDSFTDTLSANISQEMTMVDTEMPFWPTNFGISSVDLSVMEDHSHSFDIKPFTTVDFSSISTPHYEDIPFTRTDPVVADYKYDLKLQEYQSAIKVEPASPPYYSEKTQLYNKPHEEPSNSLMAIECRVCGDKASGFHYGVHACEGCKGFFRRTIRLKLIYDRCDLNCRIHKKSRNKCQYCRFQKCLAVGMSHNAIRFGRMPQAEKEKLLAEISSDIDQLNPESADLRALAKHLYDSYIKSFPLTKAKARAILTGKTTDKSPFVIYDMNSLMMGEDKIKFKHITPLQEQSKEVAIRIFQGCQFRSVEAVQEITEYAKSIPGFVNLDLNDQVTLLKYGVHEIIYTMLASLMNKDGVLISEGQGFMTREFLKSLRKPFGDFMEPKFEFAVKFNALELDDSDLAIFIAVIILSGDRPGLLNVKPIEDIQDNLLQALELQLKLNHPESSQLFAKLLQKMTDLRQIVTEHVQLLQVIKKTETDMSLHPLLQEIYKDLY

For assay [18], the target named is Nuclear receptor subfamily 1 group I member 2 (Homo sapiens) (UniProt O75469). The assay can be described thus: ATG_PXR_TRANS: Attagene TRANS-FACTORIAL HepG2 Assay for human Pregnane X Receptor (PXR) (AID 2283008; active means hit-call score of the fitted dose curve at least 0.9, where 1 is the maximum). The gist of the method:
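HepG2 transfected (FuGene 6) with GAL4-UAS reporter units + PXR-Gal4 chimera; dosed 24 h. Total RNA → oligo(dT) RT → PCR → 6-FAM primer extension → HpaI cut → CE. Gain-of-signal vs DMSO.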

The target of assay [19] is human Retinoic Acid Receptor gamma (RARg), RARG (gene 5916) (UniProt P13631). Kind of assay: ATG_RARg_TRANS: Attagene TRANS-FACTORIAL HepG2 Assay for human Retinoic Acid Receptor gamma (RARg) (AID 2283009; active means hit-call score of the fitted dose curve at least 0.9, where 1 is the maximum). In short, it runs like this:
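Readout: reporter transcript levels via RT-PCR, 6-FAM primer-extension labelling, HpaI digestion and capillary electrophoresis. Cells: HepG2 carrying transfected RARg-GAL4 chimera plus UAS reporter set. Dosing 24 h; DMSO negative control.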

Assay [20] has as its target human Peroxisome Proliferator-activated Receptor delta (PPARd), PPARD (gene 5467) (UniProt Q03181). Kind of assay: ATG_PPARd_TRANS: Attagene TRANS-FACTORIAL HepG2 Assay for human Peroxisome Proliferator-activated Receptor delta (PPARd) (AID 2283002; active means hit-call score of the fitted dose curve at least 0.9, where 1 is the maximum). In short, it runs like this: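 HepG2 cells transiently transfected with GAL4-UAS multiplexed reporter units driven by exogenous chimeric NR-GAL4 proteins; 24 h compound exposure. Reporter mRNA measured by RT-PCR, 6-FAM primer extension, HpaI digestion and capillary electrophoresis; gain of signal fitted relative to DMSO.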

Myc proto-oncogene protein (Homo sapiens), sequence (P01106 whole entry, looked up): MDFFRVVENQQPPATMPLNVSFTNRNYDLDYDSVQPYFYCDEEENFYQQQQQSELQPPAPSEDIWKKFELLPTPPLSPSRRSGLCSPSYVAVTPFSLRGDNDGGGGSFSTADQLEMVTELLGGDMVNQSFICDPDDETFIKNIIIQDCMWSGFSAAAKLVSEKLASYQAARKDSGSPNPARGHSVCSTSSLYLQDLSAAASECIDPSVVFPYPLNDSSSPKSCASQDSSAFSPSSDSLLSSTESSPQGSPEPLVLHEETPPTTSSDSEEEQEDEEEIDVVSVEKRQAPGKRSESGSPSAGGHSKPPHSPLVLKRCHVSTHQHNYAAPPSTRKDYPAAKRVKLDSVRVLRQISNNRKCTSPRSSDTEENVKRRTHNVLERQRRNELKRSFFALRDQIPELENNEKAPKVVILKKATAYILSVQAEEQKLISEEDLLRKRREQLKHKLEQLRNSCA
Nuclear receptor subfamily 1 group I member 2 (Homo sapiens), sequence (O75469 whole entry, looked up, the tested form may be a part): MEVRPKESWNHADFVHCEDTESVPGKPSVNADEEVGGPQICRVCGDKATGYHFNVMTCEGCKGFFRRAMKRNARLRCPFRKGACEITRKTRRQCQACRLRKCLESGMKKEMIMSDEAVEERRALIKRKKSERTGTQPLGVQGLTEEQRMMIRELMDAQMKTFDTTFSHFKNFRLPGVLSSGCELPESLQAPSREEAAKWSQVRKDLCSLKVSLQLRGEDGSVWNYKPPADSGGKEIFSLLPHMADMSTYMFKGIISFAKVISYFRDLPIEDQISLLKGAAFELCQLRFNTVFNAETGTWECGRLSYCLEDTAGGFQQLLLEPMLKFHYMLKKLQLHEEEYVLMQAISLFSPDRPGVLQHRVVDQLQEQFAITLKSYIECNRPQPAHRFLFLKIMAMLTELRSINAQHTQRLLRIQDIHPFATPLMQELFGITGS
Nuclear respiratory factor 1 (Homo sapiens), sequence (Q16656 whole entry, looked up): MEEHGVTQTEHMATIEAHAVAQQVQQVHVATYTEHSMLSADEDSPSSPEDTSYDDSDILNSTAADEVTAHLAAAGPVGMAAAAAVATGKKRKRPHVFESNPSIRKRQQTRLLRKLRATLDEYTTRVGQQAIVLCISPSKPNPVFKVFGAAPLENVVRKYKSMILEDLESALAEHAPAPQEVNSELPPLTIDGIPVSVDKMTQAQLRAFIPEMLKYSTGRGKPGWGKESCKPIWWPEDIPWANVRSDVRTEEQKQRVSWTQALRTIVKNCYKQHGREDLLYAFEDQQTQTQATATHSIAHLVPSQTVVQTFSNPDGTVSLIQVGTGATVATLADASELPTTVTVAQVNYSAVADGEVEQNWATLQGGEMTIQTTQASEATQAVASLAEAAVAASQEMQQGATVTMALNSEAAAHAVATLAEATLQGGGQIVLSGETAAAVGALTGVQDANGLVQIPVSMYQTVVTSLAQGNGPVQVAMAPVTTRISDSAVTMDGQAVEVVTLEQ
human Retinoic Acid Receptor beta (RARb), RARB (gene 5915), sequence (P10826 whole entry, looked up, the tested form may be a part): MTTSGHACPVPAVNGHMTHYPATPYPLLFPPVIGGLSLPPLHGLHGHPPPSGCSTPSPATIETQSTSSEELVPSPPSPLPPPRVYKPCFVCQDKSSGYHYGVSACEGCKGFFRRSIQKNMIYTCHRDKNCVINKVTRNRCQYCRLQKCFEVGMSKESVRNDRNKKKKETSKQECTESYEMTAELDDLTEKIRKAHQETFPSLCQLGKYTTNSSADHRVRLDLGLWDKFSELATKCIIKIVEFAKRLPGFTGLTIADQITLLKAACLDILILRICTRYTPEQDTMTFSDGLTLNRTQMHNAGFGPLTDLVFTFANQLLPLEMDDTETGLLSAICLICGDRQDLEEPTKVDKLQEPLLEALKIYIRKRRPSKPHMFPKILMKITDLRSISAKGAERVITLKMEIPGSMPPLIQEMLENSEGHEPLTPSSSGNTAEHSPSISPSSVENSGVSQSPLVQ
human Retinoic Acid Receptor gamma (RARg), RARG (gene 5916), sequence (P13631 whole entry, looked up, the tested form may be a part): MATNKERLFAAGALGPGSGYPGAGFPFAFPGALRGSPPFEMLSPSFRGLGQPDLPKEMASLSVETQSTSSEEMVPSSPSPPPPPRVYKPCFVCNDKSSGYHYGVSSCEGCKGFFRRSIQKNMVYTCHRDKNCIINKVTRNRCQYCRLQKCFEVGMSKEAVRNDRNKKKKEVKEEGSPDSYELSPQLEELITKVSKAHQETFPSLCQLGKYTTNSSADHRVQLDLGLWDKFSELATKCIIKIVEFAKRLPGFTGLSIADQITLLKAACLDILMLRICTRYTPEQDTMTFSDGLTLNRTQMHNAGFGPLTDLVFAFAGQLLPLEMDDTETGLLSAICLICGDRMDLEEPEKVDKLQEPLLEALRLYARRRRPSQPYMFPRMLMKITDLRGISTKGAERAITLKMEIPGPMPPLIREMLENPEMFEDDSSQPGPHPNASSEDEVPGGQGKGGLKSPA
human Peroxisome Proliferator-activated Receptor delta (PPARd), PPARD (gene 5467), sequence (Q03181 whole entry, looked up, the tested form may be a part): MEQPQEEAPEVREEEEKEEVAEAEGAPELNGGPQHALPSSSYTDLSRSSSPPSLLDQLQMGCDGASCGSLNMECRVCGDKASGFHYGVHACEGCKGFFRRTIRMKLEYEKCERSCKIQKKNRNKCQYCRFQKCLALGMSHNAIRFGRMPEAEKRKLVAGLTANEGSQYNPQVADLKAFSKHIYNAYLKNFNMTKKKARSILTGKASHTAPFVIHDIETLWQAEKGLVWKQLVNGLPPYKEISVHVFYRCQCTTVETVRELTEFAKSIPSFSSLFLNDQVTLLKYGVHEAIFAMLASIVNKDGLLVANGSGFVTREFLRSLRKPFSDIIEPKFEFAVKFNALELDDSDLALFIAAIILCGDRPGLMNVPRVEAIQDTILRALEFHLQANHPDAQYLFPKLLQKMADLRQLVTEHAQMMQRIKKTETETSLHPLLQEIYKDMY
human Peroxisome Proliferator-activated Receptor alpha (PPARa), PPARA (gene 5465), sequence (Q07869 whole entry, looked up, the tested form may be a part): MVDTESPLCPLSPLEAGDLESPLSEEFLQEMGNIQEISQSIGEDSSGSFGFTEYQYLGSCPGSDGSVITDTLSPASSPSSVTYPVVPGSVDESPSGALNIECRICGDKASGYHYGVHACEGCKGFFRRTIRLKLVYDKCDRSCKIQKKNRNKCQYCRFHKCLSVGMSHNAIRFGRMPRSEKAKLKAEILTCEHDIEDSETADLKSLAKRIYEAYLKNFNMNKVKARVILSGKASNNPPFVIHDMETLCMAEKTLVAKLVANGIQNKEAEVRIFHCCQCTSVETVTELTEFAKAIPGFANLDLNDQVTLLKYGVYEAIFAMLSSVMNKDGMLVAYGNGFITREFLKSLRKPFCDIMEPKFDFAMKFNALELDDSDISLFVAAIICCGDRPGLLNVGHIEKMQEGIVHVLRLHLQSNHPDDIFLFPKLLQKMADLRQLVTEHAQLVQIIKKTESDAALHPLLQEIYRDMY

On to `O=C(Cl)C(F)(F)C(F)(F)C(F)(F)C(F)(F)C(F)(F)C(F)(F)F`, for which the result in assay [1], in assay [2], in [3], in [4], in assay [6] and in [7] was inactive. In addition, the outcome in assay [8], in [9], in [10], in assay [11], in assay [13] and in [14] was inactive. Moreover, the compound was classed as inactive in assay [15], in assay [16], in assay [18] and in assay [19]. Besides, the AC50 in assay [5] was 154 µM (active); in assay [12], 10.9 µM (active); in assay [17], 71.1 µM (active).
Turning to `O=C=NCc1cccc(CN=C=O)c1`, the outcome in assay [1], in assay [2], in assay [3], in assay [4], in assay [5] and in assay [6] was inactive. For the same compound, the compound was called inactive in assay [7], in assay [8], in assay [9], in assay [10], in assay [11] and in assay [20]. In addition, the outcome in assay [13], in assay [16] and in [18] was inactive.
Consider `OCCCC(F)(F)C(F)(F)C(F)(F)C(F)(F)C(F)(F)C(F)(F)C(F)(F)C(F)(F)F`, for which the result in assay [1], in assay [2], in [3], in assay [4], in assay [5] and in assay [6] was inactive. The call in [20], in assay [14], in assay [15], in assay [17], in assay [18] and in assay [19] was inactive. Besides, the AC50 in [7] is 30.7 µM (active); in [8], 13.1 µM (active) and 26.1 µM (active); in [9], 19.6 µM (active) and 42.2 µM (active); in assay [10] it was 39.9 µM (active) and 46 µM (active); in assay [11], 18.9 µM (active) and 31.8 µM (active); in assay [13] it was 22.4 µM (active) and 45.5 µM (active). The AC50 in assay [16] was 7.56 µM (active) and 9.56 µM (active).

These data come from PubChem BioAssay (EPA / NIEHS).
